Compound activity: PubChem BioAssay, several laboratories
Hits are enriched below; roughly 1.4% of the tested compounds scored in any of these assays.
EBV gp42 inh – blocks Epstein-Barr virus glycoprotein 42 binding. Q1HVG2. inhibition, % (tested at 21.74 µM). 220,000 compounds, 0.42% hits. Fluorescence polarization binding assay, mP read-out; in the data active = inhibition above about 50%
MCL1-BIM inh – inhibitors of human MCL1 binding to BIM-BH3 peptide. GST-MCL1 / FITC-Bim-BH3 fluorescence polarization. inhibition, % at 10.9 µM. 320,000 compounds, 0.68% hits. AID 2057;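 active = inhibition above the mean inhibition of all tested compounds plus 3 SD, set per campaign, cut at about 40% in these data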;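 note: 0% = DMSO wells and 100% = unlabeled Bim-BH3 peptide control; higher means more loss of mP so more displacement of Bim peptide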
eLon inh – E. coli protease La inhibition; P0A9M0; purified E. coli Lon protease, fluorescence polarization; inhibition, % at 7.94 µM; 360,000 compounds, 0.42% hits; in the data active = inhibition above about 13%, passing the limit was not always enough;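 note: 0% = enzyme with probe and DMSO and 100% = no enzyme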
Target sequence (P0A9M0 whole entry, looked up): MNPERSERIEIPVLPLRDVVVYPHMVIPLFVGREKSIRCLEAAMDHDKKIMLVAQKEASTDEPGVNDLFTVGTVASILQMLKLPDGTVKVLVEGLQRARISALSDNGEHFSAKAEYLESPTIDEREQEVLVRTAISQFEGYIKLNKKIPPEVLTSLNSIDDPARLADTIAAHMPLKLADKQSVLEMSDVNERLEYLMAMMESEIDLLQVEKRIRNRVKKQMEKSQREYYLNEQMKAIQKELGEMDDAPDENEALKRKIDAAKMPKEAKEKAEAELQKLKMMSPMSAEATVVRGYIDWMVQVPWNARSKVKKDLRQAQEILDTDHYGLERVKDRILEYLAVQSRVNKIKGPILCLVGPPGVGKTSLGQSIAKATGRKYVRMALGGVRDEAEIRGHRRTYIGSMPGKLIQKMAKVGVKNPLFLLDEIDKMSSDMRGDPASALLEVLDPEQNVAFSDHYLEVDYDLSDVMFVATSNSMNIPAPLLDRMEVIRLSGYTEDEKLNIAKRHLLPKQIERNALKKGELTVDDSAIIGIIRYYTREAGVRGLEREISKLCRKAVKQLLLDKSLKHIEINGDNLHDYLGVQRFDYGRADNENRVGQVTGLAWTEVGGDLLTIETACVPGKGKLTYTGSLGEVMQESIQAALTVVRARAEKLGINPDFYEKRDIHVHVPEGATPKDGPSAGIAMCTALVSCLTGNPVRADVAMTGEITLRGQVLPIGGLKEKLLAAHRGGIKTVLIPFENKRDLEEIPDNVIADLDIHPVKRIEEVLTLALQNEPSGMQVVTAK
MEX-5 binding – C. elegans MEX-5 TCR-2 RNA binding activity | activity score (negative = inhibition of binding), % at 10 µM | Q9XUB2 | 300,000 compounds, 0.38% hits | MEX-5/FITC-TCR2 RNA binding, fluorescence polarization; stronger effect = lower value;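 active = inhibition past about -25% in most replicates, and total fluorescence under double the plate's negative control median, limit read from the data; inconclusive = replicates evenly split on the limit, or fluorescence at least double controls; inactive = too little inhibition in most replicates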;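 note: 0% = DMSO and -100% = 5 µM competing unlabeled TCR2 RNA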
GLD-1 TGE inh – GLD-1-TGE RNA interaction inhibition (C. elegans); Q17339; purified GLD-1 + fluorescein TGE RNA, fluorescence polarization; 320,000 compounds, 0.44% hits; inhibition, % at 5.96 µM;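 active = percent inhibition above a per-plate cutoff, the plate mean of test compounds plus 3 SD, cut at about 30% in these data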;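 note: 0% = DMSO wells with GLD-1 and probe and 100% = wells lacking GLD-1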
Bcl-xL primary – Bcl-xL (human) inhibition. Q07817. GST-Bcl-xL / FITC-Bim BH3 peptide fluorescence polarization. inhibition, % at 10.9 µM. 320,000 compounds, 0.7% hits. AID 2129;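 active = inhibition above the mean of all tested compounds plus 3 SD, cutoff set per campaign, cut at about 30% in these data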;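 note: 0% = DMSO wells and 100% = unlabeled Bim-BH3 peptide competitor; inhibitors lower millipolarization by displacing the labeled peptide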
Numbers without * were called inactive; ? = inconclusive; · = no result given.

SMILES	EBV gp42 inh	MCL1-BIM inh	eLon inh	MEX-5 binding	GLD-1 TGE inh	Bcl-xL primary
COc1cc(C(=O)N2CCC2(C)C(=O)NC(C)C)cc(OC)c1OC (stereo not given)	·	·	2	·	·	·
Cc1ncc([N+](=O)[O-])n1Cc1cccc2ccccc12	66*	-2	2	-2	3	5
OC1CCCN(Cc2ccc3ccc4cccc5ccc2c3c45)C1 (stereo not given)	-16	8	1	0	5	2
Oc1c(C=NCc2ccccc2)sc2ccccc12	0	10	6	-1	3	6
Fc1ccccc1N1CCN(c2nc3ccccc3n3nnnc23)CC1	31	52*	-39	3	23	36*
CCN(CC)CCNC(=O)c1ccc(NC(=O)c2ccc3c(c2)CCC3)cc1	·	22	-5	0	14	48*
Cc1cccn2c(=O)c3cc(S(=O)(=O)c4ccccc4)c(=N)n(CC4CCCO4)c3nc12 (stereo not given)	-1	0	·	-39*	-3	5
COc1cccc(OCC(=O)Nc2ccccc2C(=O)Nc2ccc(C(=O)O)cc2)c1	·	-2	-2	2	-4	0
Cc1nc(S/C(=C\c2ccc(OCc3ccccc3Cl)cc2)C(=O)O)n[nH]1	-24	7	-3	·	8	4
COc1cccc(OC)c1OCCCNC1CCCC1	·	-3	-8	2	2	5
COc1ccc2nc3cccc(OC)c3nc2c1	26	33	7	1	24	46*
COc1ccc(N=C2S/C(=C\c3ccc(OCC(=O)O)cc3)C(=O)N2CCc2c[nH]c3ccccc23)cc1	84*	·	0	-2	·	·
Nc1cccc(C(=O)NCCNC(=O)c2cccc(N)c2)c1	·	-1	1	1	1	4
C#CCN1C(=O)S/C(=C/C=C/c2ccc(N(C)C)cc2)C1=O	-38	44*	-363	·	-36	55*
CCSC1=N/C(=C\c2ccc(C(=O)O)cc2)C(=O)S1	-5	8	-9	-6	-6	5
CCCCC1(C)OC(=O)C(=Cc2ccc(N(CC)CC)cc2)C(=O)O1 (stereo not given)	75*	-22	-13	?	-5	-13
CC(=O)N1CCOCCOCCN(C(C)=O)CCOCC1	-12	-5	6	2	-6	0
O=C(O)c1cc(Cl)c2c(c1)OCO2	-5	9	3	-1	4	3
COc1ccc(C(=O)Nc2cccc(-c3cc4ccccc4oc3=O)c2)cc1[N+](=O)[O-]	58*	10	4	·	6	2
CCOC(=O)/C(=C/Nc1ccc(F)c(F)c1)[N+](=O)[O-]	-9	6	1	1	-4	3
O=C1Nc2ccc(Cl)cc2C12Nc1ccccc1-c1nnc(SCc3ccccc3F)nc1O2 (stereo not given)	102*	8	4	-7	-2	5
COc1ccc(C(=O)NC2(C(F)(F)F)C(=O)N(Cc3ccco3)C3=C2C(=O)CC(C)(C)C3)cc1OC (stereo not given)	77*	-3	-1	?	1	0
CCOC(=O)c1sc2nc3c(SCCC(=O)O)cc(C(=O)c4cc(OC)ccc4O)cn3c(=O)c2c1C	79*	·	-20	0	·	·
N#C/C(=C/c1ccco1)c1nc2ccccc2s1	-8	5	1	-4	11	33*
OCCOc1ccc(C2=NCCO2)cc1	3	7	-2	-50*	1	-2
SMILES	EBV gp42 inh	MCL1-BIM inh	eLon inh	MEX-5 binding	GLD-1 TGE inh	Bcl-xL primary
CC(=O)N1CCc2c(sc(NC(=O)C3CCN(S(=O)(=O)c4cccs4)CC3)c2C(N)=O)C1	·	3	-39	-3	28	6
O=C(O)C1Nc2c(C(F)(F)F)ccc(Cl)c2C2C=CCC12 (stereo not given)	·	48*	0	-16	15	38*
COc1ccc(NC(=O)COc2ccccc2C(N)=O)cc1S(=O)(=O)N1CCCCC1	·	·	-1	·	·	·
CN1/C(=C\C=C2/C(=O)Oc3ccccc3C2=O)C(C)(C)c2ccccc21	18	8	·	11	-127	47*
O=S(=O)(c1ccc(Cl)nc1)N1CCCCC1	·	6	-3	-1	5	9
CCc1ccc(OCc2nnc(SCC(=O)NCc3ccco3)o2)cc1	-7	-5	-9	1	-3	54*
CCCSc1nnc2nc3c(nn12)c1ccccc1n3C	-12	2	-2	-35*	5	9
